CHOP inhibitor: inhibitors of CHOP promoter induction, primary screen, cell-based, unfolded protein response, luciferase reporter; CHO-K1 CHOP-promoter luciferase, tunicamycin-induced, 15-18 h; 3.8% of 220,000 active; AID 2732, 2010; inhibition, % at 10 µM;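 active = compounds that reduced the stress-induced luciferase reporter signal by more than about 70% of percent inhibition, limit read from the data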;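 also: 0% = tunicamycin plus vehicle and 100% = wells without tunicamycin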
WT yeast gro inh: growth inhibition of WT strain, primary screen, mitochondrial fusion inhibitor project, WT and mutant strains, chemical genetic; mitochondrial fusion phenotypic screen; inhibition, % at 10 µM; 2.1% of 190,000 active; in the data active = inhibition above about 58%; tested in S. cerevisiae
RAM inhibit: inhibitors of the yeast RAM network, primary screen, dse1pr::URA3 reporter, 5-FOA selection | 1.8% of 190,000 active | inhibition, % at 50 µM | S. cerevisiae dse1pr::URA3 reporter, 5-FOA growth OD615, 2 d; analog-sensitive cbk1-as2 kinase mutant strain;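 active = inhibition above a set limit, 3 SD over mean compound inhibition, cut at about 8.4% in these data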;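 also: 0% = DMSO-only wells with no growth and 100% = 10 µM 1-NA-PP1 full growth; inhibition rescues growth on 5-FOA so higher OD means more RAM inhibition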
L major viab: Leishmania major promastigote growth inhibition, primary screen. inhibition, % at 10 µM. AID 1063, 2008. 9% of 200,000 active. Leishmania major promastigotes, resazurin fluorescence viability; in the data active = inhibition above about 50%;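 also: promastigotes grown with compound for 44 hours at 28 °C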
Numbers without * were called inactive; . = no result shown. Hits are enriched below; roughly 13% of the tested compounds scored in any of these assays.

SMILES	CHOP inhibitor	WT yeast gro inh	RAM inhibit	L major viab
CC1=C(C(=O)OCC2CCCO2)C(c2ccc(C)o2)C2=C(CC(c3ccc(N(C)C)cc3)CC2=O)N1 (stereo not given)	33	-6	2	85*
CC(=O)c1cccc(Nc2cc(C)nc3c(C)cc(C)cc23)c1	0	-28	1	100*
Cc1ccc(S(=O)(=O)NC(C)C(c2cccs2)N2CCN(c3ccccc3)CC2)cc1 (stereo not given)	78*	39	2	5
CC(NS(=O)(=O)/C=C/c1ccccc1)C(=O)O (stereo not given)	86*	11	2	6
COc1ccc(-c2cn[nH]c2-c2ccc(OCc3ccc([N+](=O)[O-])cc3)cc2O)cc1	91*	68*	4	43
Nc1nc(SCc2ccc(Cl)cc2Cl)n[nH]1	28	-5	-1	-4
Cc1ccccc1-n1cc(C(=O)c2cc(Cl)ccc2O)cc(C#N)c1=O	39	-17	0	2
CCc1ccc(NC(=O)CSc2nc3cc(C(=O)OC)ccc3c(=O)n2CC2CCCO2)cc1 (stereo not given)	94*	13	2	-4
Clc1ccc(OCCN2CCOCC2)cc1Cl	10	-17	0	86*
O=C(c1ccco1)N1CCN(C(c2ccccc2Cl)c2nnnn2Cc2cccs2)CC1 (stereo not given)	-17	0	2	53*
COc1ccc(NC(=S)N(CCCN2CCC(C)CC2)Cc2cccs2)cc1	0	-1	-1	42
O=C(CC(SCCO)c1ccc2c(c1)OCO2)c1ccco1 (stereo not given)	13	1	-1	56*
S=C(NCc1cccnc1)Nc1ccc(Cl)c(Cl)c1	-5	4	0	98*
CCOC(=O)C1CCN(c2ncnc3c2oc2ccc(Cl)cc23)CC1	42	62	0	-4
Cc1ccc(NC(=O)c2ccccc2-c2ccc(C(F)(F)F)cc2)cc1S(=O)(=O)N1CCOCC1	61	18	7	93*
CCNc1nc(CSc2ccccc2)nc2sc(C)c(C)c12	54	67*	-1	39
CCC1Oc2ccc(C)cc2N(CC(=O)N(Cc2ccc(C)o2)C2CC(C)(C)NC(C)(C)C2)C1=O (stereo not given)	26	7	2	23
COc1cc([N+](=O)[O-])cc(/C=N/NC(=O)CSc2nnc(-c3ccccc3)n2C)c1O	12	.	.	.
COc1ccc(C)cc1NC(=O)CNc1ccccc1CN(C)C1CCCCC1	21	8	-1	43
CCCCCC(=O)Nc1ccc(N2CCN(CC)CC2)c(Cl)c1	0	1	0	0
Cc1ccc(NC2=C(CC(=O)O)C(c3ccccc3)N(c3ccc(C)cc3)C2=O)cc1 (stereo not given)	31	11	2	28
COC(=O)[C@H](Cc1ccccc1)NC(=O)O[C@H]1C(=O)c2ccc(OC)cc2O[C@@H]1c1ccc2c(c1)OCO2	8	62*	4	-3
CCCCCNC(=O)C1CC(=O)OC12CCCCC2 (stereo not given)	1	7	1	-6
CN(C)c1cccc(C(=O)OCC(=O)Nc2nccs2)c1	-1	-1	-1	29
CO/N=C(\c1nonc1N)N1CCN(c2ccc([N+](=O)[O-])cc2Cl)CC1	73*	6	2	-2
SMILES	CHOP inhibitor	WT yeast gro inh	RAM inhibit	L major viab
CNC(=S)NC1CC2CCCC(C1)N2Cc1ccco1 (stereo not given)	23	15	0	8
COc1ccc(N2CCN(C(CNS(=O)(=O)c3cccs3)c3cccnc3)CC2)cc1 (stereo not given)	-8	-19	0	98*
Cn1ccnc1C1CCCCN1Cc1nc(Cc2cccc(C(F)(F)F)c2)no1 (stereo not given)	-4	16	2	66*
Cc1ccc(-c2nc3ccccc3[nH]2)cc1NC(=O)c1ccco1	23	3	2	12
Cc1ccc(NC(=O)c2cccc(S(=O)(=O)N(C)c3ccccc3)c2)cc1S(=O)(=O)N1CCOCC1	43	-10	4	98*
O=C(/C=C\c1ccc(-c2ccccc2)o1)c1ccccc1	52	4	9.6*	13
CCCCNS(=O)(=O)c1ccc2nc(SCC(=O)Nc3cccc(F)c3)[nH]c2c1	31	6	0	-3
CCOC(=O)N1CCN(C(=O)COc2cccc3c2CCN(Cc2ccccc2F)C3=O)CC1	38	5	3	66*
CCC(=O)OCn1nnc2ccccc2c1=O	32	3	0	0
Cc1nn(Cc2cccc(C(=O)N3CCCC(C)C3)c2)c(C)c1[N+](=O)[O-] (stereo not given)	33	-17	1	-11

Source: PubChem BioAssay (several laboratories)
